AMA1 RON2 block: disrupts binding of P. falciparum AMA1 to RON2. AlphaScreen AMA1-biotinylated RON2 peptide binding. Potency, µM (top dose mostly 58.2 µM), hits mostly inhibitors. hit rate 0.2% among 360,000. AID 720542; active means well fitted inhibition curve with a large enough effect; inconclusive means small, poorly fitted or top-dose-only effect; inactive means no such curve, though single readings can be large or run the other way; further: nearly all actives have a fitted effect of over 45% in size
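AMA1 (3D7) with his tag at 25 nM final met compounds first, then biotinylated RON2 peptide at 25 nM; detection used donor plus acceptor beads, 10 µg/mL apiece, read by AlphaScreen after 30 min at room temperature.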
Marburg entry inh: Marburg virus entry inhibition | Potency, µM (highest dose often 37.8 µM), actives largely listed as inhibitors | Marburg virus pseudotyped entry inhibition, cell reporter | AID 540276 | hit rate 1.8% among 300,000; calls by dose curve; tested in HEK293 cells
CHX counter: counter-screen for Shiga toxin inhibitors: cycloheximide protein synthesis inhibition; cell reporter, cycloheximide protein synthesis inhibition counterscreen; max response, %; hit rate 12% among 300,000; in the data active means max response mostly above about 13%, no sharp cut-off; inactive means mostly below about 14%; further: read at 38.3 µM for the half of the compounds with a filed dose
Shiga inhibitor: Shiga toxin inhibition; Vero cells, Shiga toxin protein synthesis inhibition reporter; inhibition, % at 38.7 µM; hit rate 9.2% among 290,000; in the data active means inhibition mostly above about 28%, no sharp cut-off; inactive means mostly below about 43%
Lassa entry inh: Lassa virus entry inhibition | Lassa virus pseudotype entry inhibition, cell reporter | Potency, µM (doses to about 37.9 µM), actives largely listed as inhibitors | hit rate 1.2% among 300,000; calls by dose curve; tested in HEK293 cells; further: nearly all actives have a fitted effect of over 50% in size
Large screens that a line does not name were inactive. The full list was thinned out, with hits kept by preference.

COc1cccc(S(=O)(=O)Nc2ccc3c(c2)OCCO3)c1	CHX counter 37, Shiga inhibitor 52
COc1ccc(Cn2cccc(NC(=O)Nc3cccc(OC)c3)c2=O)cc1	none (no result: Marburg entry inh, Lassa entry inh)
O=C(NC(=S)Nc1ccc(Cc2ccncc2)cc1)c1ccccc1	Marburg entry inh inconclusive, CHX counter 37, Lassa entry inh inconclusive
COc1ccc(NC(=O)c2ccccc2)cc1	none (no result: Marburg entry inh, CHX counter, Shiga inhibitor, Lassa entry inh)
Cc1ccccc1OCc1nc2ccccc2c(=O)n1NC(=O)c1ccco1	none
Cc1oc(-c2cc(F)ccc2F)nc1CN1CCC(C(=O)N2CCOCC2)CC1	Marburg entry inh inconclusive
O=C(NNC(=O)c1ccccc1Br)c1ccccc1Cl	CHX counter 19
N#C/C(=C\N1CCOCC1)c1ccccc1	none
CC(C)c1ccc(C(=O)CSc2ncn[nH]2)cc1	CHX counter 31, Shiga inhibitor 81
Cc1ccsc1C(=O)NNC(=O)c1cccc(S(=O)(=O)N2CCCC2)c1	none (no result: CHX counter, Shiga inhibitor)
N#Cc1ccc(-c2ccc(OCC(O)Cn3nnc4ccccc43)cc2)cc1 (stereo not given)	Marburg entry inh inconclusive
O=C(Cn1nnc2ccccc21)OCC(=O)c1ccc(Cl)cc1	none (no result: AMA1 RON2 block, Marburg entry inh, Lassa entry inh)
COCCc1ccc(OC2(C)CCN(Cc3ccc(OC)c4ccccc34)C2)cc1 (stereo not given)	none (no result: Marburg entry inh, CHX counter, Shiga inhibitor, Lassa entry inh)
CCC(NC(=O)c1[nH]c(C)c(C(C)=O)c1C)c1ccc(Br)cc1 (stereo not given)	Marburg entry inh 8.9µM, Lassa entry inh inconclusive
O=C(Nc1nnc(-c2ccncc2)o1)c1ccc(Br)s1	Marburg entry inh 8.9µM, Lassa entry inh inconclusive
CCOC(=O)c1ccc(NC(=O)CC2C(=O)N(c3ccc(F)cc3)C(=O)N2Cc2ccc(C)cc2)cc1 (stereo not given)	Marburg entry inh inconclusive (no result: AMA1 RON2 block, CHX counter, Shiga inhibitor)
Cc1cccc(C(O)(C(=O)NNC(=O)CN2CCN(C)CC2)c2cccc(C)c2)c1	Marburg entry inh inconclusive
Cc1ccc(Nc2nc(-c3ccccc3)c(CC(=O)O)s2)cc1	CHX counter 47, Shiga inhibitor 82
COc1cccc(NC(=O)C(=O)NCc2ccncc2)c1	AMA1 RON2 block inconclusive, Marburg entry inh inconclusive, CHX counter 29, Shiga inhibitor 78
COc1cc(C2CC(=O)c3c([nH]c(C(=O)OC4CCCCC4)c3C)C2)cc(OC)c1OC (stereo not given)	Lassa entry inh 6.3µM (no result: AMA1 RON2 block, Marburg entry inh, CHX counter, Shiga inhibitor)
COc1cccc2cc(C(=O)N3CCN(c4ccc(C)cc4C)CC3)c(=O)oc12	none (no result: Lassa entry inh)
CC(C)c1ccc(N=c2c([N+](=O)[O-])nn(-c3ccc4c(c3)OCCO4)n2O)cc1	AMA1 RON2 block inconclusive, CHX counter 14
O=C(Nc1ccc(N2CCOCC2)c(Cl)c1)c1c(F)c(F)c(F)c(F)c1F	none
COc1ccc(CC(=O)NCc2nc3cccnc3n2Cc2ccc(C)cc2)cc1OC	none (no result: AMA1 RON2 block, Marburg entry inh, CHX counter, Shiga inhibitor)
N/C(=N\OC(=O)c1ccccc1[N+](=O)[O-])c1cccnc1	CHX counter 34.6, Shiga inhibitor 55.3
c1ccc2c(COn3nnc4ccccc43)cccc2c1	CHX counter 54, Shiga inhibitor 87
COc1ccccc1/C=C/C(=O)NC(=S)N1CCN(C)CC1	none
Cc1ccc(NC(=O)/C(Cl)=C\c2ccccc2)cc1	Marburg entry inh 7.94µM, Lassa entry inh 4.47µM
Cc1cc(C2=NNC(=NC3CC3)SC2)c(C)n1Cc1ccco1	Marburg entry inh inconclusive, CHX counter 95, Shiga inhibitor 137, Lassa entry inh inconclusive
Cc1ccc(NC(=O)CCn2nnc3ccccc32)cc1	Marburg entry inh inconclusive, CHX counter 25, Shiga inhibitor 79
CCOc1ccc(CCNC(=O)c2nn(-c3ccc(OC)cc3)c(=O)c3c2c2ccccc2n3C)cc1OCC	none (no result: AMA1 RON2 block, CHX counter, Shiga inhibitor)
O=C(Cc1sc(Nc2ccccc2)nc1-c1ccccc1)NCc1ccccn1	CHX counter 39, Shiga inhibitor 53 (no result: Lassa entry inh)
C[C@]12C[C@@](C)(C=C1C=Cc1ccc(F)cc1)C(=O)C[C@H]2c1ccc(F)cc1	Lassa entry inh inconclusive (no result: AMA1 RON2 block, CHX counter, Shiga inhibitor)
CCc1ccc(C(=O)O)cc1	none
COCCNC(=O)/C(C#N)=C/c1ccc2c(c1)OCO2	CHX counter 19, Shiga inhibitor 41
CCc1nccn1CCC(=O)N1CCCC(N2CCN(c3cccc(Cl)c3)CC2)C1 (stereo not given)	CHX counter 31.1, Shiga inhibitor 49.0 (no result: Marburg entry inh, Lassa entry inh)
COc1ccc(NS(=O)(=O)c2ccc3oc(Nc4ccc5c(c4)OCCO5)nc3c2)cc1	CHX counter 30, Shiga inhibitor active, Lassa entry inh inconclusive
COc1ccc(N2CCN(c3ccc(-c4nc(-c5cccc(C)c5)no4)cc3[N+](=O)[O-])CC2)cc1	none (no result: AMA1 RON2 block, CHX counter, Shiga inhibitor)
CCSC1=C(C#N)[C@@H](c2cccs2)C(C(=O)OC)=C(C)N1	none (no result: AMA1 RON2 block, CHX counter, Shiga inhibitor, Lassa entry inh)
O=C([O-])[C@@H]1[O][Sb+]([O][Sb+]2[O][C@H]([C@H](O)CO)[C@H](O)[C@H](C(=O)[O-])[O]2)[O][C@H]([C@H](O)CO)[C@@H]1O	none (no result: AMA1 RON2 block, Marburg entry inh, Lassa entry inh)
COc1ccc(Cl)cc1CC1(C)C(=O)Nc2ccc(S(=O)(=O)NC3CCCCC3)cc21 (stereo not given)	none (no result: Marburg entry inh, CHX counter, Shiga inhibitor, Lassa entry inh)
COc1ccc(Cl)cc1C(=O)n1cnc2ccccc21	none (no result: Marburg entry inh, Shiga inhibitor, Lassa entry inh)
Cc1cccc(-c2cnc3cccnn23)c1	none (no result: Marburg entry inh, CHX counter, Shiga inhibitor, Lassa entry inh)

Screening data deposited in PubChem by National Center for Advancing Translational Sciences (NCATS).
